Experimental data from ChEMBL document CHEMBL1201862, “PubChem BioAssay data set” (2004).
Where “and” joins values, the source holds several entries; their conditions need not be identical. Identical values can stand only once. The whole screen tested about 310,000 compounds, of which about 11,000 (3.5%) were called active. About 4% were inconclusive and are not listed. No cut-off for these calls is given here. Only a selection was taken, and actives are over-represented in it overall.

target: T1, 4'-phosphopantetheinyl transferase ffp (Bacillus subtilis) (UniProt Q9F4F7); assay: qHTS Assay for Inhibitors of Bacillus subtilis Sfp phosphopantetheinyl transferase (PPTase).; type: functional
T1 sequence (whole entry): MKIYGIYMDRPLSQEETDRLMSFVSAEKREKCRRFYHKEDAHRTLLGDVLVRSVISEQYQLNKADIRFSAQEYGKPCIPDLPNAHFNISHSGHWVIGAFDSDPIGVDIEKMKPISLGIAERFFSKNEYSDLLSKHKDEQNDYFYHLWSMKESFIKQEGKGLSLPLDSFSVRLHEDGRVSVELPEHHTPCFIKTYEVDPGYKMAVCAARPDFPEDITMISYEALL

Structure (SMILES) | Potency
N[C@H](CCC(=O)O)C(=O)O | 44.7 µM (active) and 56.2 µM (active)
N[C@@H](CCC(=O)O)C(=O)O | 50.1 µM (active)
